Experiment [1] can be described thus: small molecules captured by biotinylated probe aFSTL3 – biochemical, small-molecule microarray, fluorescence 635/667, stem cell growth factor project, primary screen (AID 1064).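 Further: measures binding of the biotinylated anti-FSTL3 antibody to printed compounds.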 Particulars: higher = more signal.
Experiment [2] is described as follows: binders from COS7 lysate, DM2A8 probe, primary screen, torsin A project, cell lysate, small-molecule microarray, fluorescence 635/667 (AID 1065). Particulars: higher = more signal, COS7 lysate expressing mutant human TOR1A.
Experiment [3] is described as follows: small molecules captured by biotinylated probe aFGF2 – biochemical, small-molecule microarray, fluorescence 635/667, stem cell growth factor project, primary screen (AID 1067).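 Further: measures binding of biotinylated aFGF2 protein to printed compounds on slides; z-score merges feature fluorescence and signal-to-noise across triplicate slides.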 Particulars: higher = more signal.
Experiment [4] can be described thus: small molecules captured by biotinylated probe aFGF10 – biochemical, small-molecule microarray, fluorescence 635/667, stem cell growth factor project, primary screen (AID 1071).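 Further: score merges 667 nm spot intensity and signal to noise from triplicate slides.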 To be noted: higher = more signal.
In experiment [5] the target is Neurogenic locus notch homolog protein 2 (Homo sapiens) (UniProt Q04721). In words: small molecules binding Notch2 protein – biochemical, small-molecule microarray, 635 nm fluorescence, stem cell growth factors, primary screen (AID 1073). To be noted: higher = more signal.
Experiment [6] concerns the target Pro-neuregulin-1, membrane-bound isoform (Homo sapiens) (UniProt Q02297). In words: small molecules binding neuregulin-1 protein – biochemical, small-molecule microarray, fluorescence 635/667, psychiatric disease protein project, primary screen (AID 1075).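 Further: score combines 667 nm spot fluorescence with signal to noise.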 Particulars: NRG1 binding, 635 nm fluorescence, higher = more signal.
The test system of experiment [7] is Neuregulin-1 EGF-like domain. The experiment is described as follows: small molecules binding NRG1 EGF domain – biochemical, small-molecule microarray, 635 nm fluorescence, primary screen (AID 1081).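 Further: binding of the protein to compounds printed on small-molecule microarray slides.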 Particulars: higher = more signal.
A short description of experiment [8]: FRG1 expression reporter modulators in myotubes – cell-based, C2C12 myotubes, firefly/Renilla luciferase, luminescence, FRG1 inhibition for FSHD, primary screen (AID 1084). Particulars: FRG1 promoter luciferase, higher = more signal, called active from +8 up or from −8 down.
The nature of experiment [9]: small molecules captured by biotinylated probe aFST – biochemical, small-molecule microarray, fluorescence 635/667, stem cell growth factor project, primary screen (AID 1086).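 Further: score merges 667 nm fluorescence with signal-to-noise of each printed compound spot.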 Particulars: higher = more signal.
Experiment [10] in a line: binders of probe aHhip on microarray, primary screen, stem cell growth factor project, biochemical, small-molecule microarray, fluorescence 635/667 (AID 1087).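 Further: score merges spot fluorescence at 667nm with spot signal to noise ratio.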 Particulars: higher = more signal.
In experiment [11] the test system is PRMT1 (protein arginine N-methyltransferase 1). In words: small molecules binding arginine methyltransferase PRMT1 – biochemical, small-molecule microarray, 635 nm fluorescence, primary screen (AID 1088).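 Further: binding of Prmt1 protein to compounds spotted on small-molecule microarray slides.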 Particulars: higher = more signal.
Experiment [12] in a line: growth effects on S. cerevisiae YJM789 – YJM789 clinical isolate, OD600, 24 h, basal, primary screen (AID 1089).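 Further: growth of clinical yeast isolate S. cerevisiae YJM 789 seeded 1000 cells per well; test concentration not given here.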 Particulars: higher = more signal, called active from +8 up or from −8 down.
Experiment [13] in a line: S. pombe growth modifiers, basal conditions – strain 972, OD600, 24 h, no modulator, primary screen (AID 1090).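 Further: basal condition with compound alone and no growth modifier present; test concentration not given here.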 To be noted: S. pombe 972 growth, higher = more signal, called active from +8 up or from −8 down.
Experiment [14] can be described thus: budding yeast growth modifiers under rapamycin – strain BY4716, OD600, 96 h, primary screen (AID 1091). Further: test concentration not given here. Particulars: S. cerevisiae BY4716 + rapamycin, higher = more signal, called active from +8 up or from −8 down.
In experiment [15] the target is Torsin-1A-interacting protein 2 (Homo sapiens) (UniProt Q8NFQ8). In words: small molecules binding lysate-expressed LULL1 – cell lysate, human LULL1 lysate, 635/667 nm fluorescence, primary screen (AID 1092).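 Further: score merges per-feature 667 nm fluorescence with signal-to-noise.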 To be noted: small-molecule microarray, hLULL1 lysate binding, 635 nm fluorescence; higher = more signal.
Chain of Torsin-1A-interacting protein 2 (Homo sapiens) (Q8NFQ8 whole entry, looked up): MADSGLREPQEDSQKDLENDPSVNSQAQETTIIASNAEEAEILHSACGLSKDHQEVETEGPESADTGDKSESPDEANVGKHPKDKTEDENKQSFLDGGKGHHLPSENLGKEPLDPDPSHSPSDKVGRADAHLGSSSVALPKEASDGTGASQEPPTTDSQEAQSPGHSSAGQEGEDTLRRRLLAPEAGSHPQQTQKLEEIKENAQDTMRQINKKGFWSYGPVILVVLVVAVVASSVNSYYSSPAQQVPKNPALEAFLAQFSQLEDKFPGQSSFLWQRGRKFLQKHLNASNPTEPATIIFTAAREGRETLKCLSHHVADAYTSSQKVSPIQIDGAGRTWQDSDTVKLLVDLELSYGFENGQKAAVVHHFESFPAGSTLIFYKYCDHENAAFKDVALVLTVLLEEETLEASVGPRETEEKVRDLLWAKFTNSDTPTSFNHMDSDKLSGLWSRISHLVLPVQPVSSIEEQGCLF
Experiment [16] can be described thus: optical density change of DRC41 E. coli – strain DRC41, OD650, 24 h, E. coli filamentation project, primary screen (AID 1093).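 Further: MC1000 strain lacking acrAB efflux and sulA so SOS filamentation is blocked; test concentration not given here.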 To be noted: E. coli DRC41 growth, higher = more signal, called active from +8 up or from −8 down.
A short description of experiment [17]: probe aLefty2 binding to arrayed compounds – biochemical, biotinylated probe, 635/667 nm fluorescence, primary screen (AID 1094).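 Further: score merges spot fluorescence near 667 nm with spot signal-to-noise ratio.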 To be noted: small-molecule microarray, higher = more signal.
The test system of experiment [18] is Noggin (protein binding on small-molecule microarray). The experiment is described as follows: small molecules binding Noggin protein – biochemical, 635/667 nm fluorescence, primary screen (AID 1095).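 Further: score merges 667 nm feature fluorescence with signal to noise over triplicate slides.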 To be noted: 635 nm fluorescence, higher = more signal.
In experiment [19] the target is Neurogenic locus notch homolog protein 3 (Homo sapiens) (UniProt Q9UM47). In words: small molecules binding NOTCH3 protein – biochemical, 635/667 nm fluorescence, primary screen (AID 1096). To be noted: small-molecule microarray, 635 nm fluorescence, higher = more signal.
Chain of Neurogenic locus notch homolog protein 3 (Homo sapiens) (Q9UM47 whole entry, looked up): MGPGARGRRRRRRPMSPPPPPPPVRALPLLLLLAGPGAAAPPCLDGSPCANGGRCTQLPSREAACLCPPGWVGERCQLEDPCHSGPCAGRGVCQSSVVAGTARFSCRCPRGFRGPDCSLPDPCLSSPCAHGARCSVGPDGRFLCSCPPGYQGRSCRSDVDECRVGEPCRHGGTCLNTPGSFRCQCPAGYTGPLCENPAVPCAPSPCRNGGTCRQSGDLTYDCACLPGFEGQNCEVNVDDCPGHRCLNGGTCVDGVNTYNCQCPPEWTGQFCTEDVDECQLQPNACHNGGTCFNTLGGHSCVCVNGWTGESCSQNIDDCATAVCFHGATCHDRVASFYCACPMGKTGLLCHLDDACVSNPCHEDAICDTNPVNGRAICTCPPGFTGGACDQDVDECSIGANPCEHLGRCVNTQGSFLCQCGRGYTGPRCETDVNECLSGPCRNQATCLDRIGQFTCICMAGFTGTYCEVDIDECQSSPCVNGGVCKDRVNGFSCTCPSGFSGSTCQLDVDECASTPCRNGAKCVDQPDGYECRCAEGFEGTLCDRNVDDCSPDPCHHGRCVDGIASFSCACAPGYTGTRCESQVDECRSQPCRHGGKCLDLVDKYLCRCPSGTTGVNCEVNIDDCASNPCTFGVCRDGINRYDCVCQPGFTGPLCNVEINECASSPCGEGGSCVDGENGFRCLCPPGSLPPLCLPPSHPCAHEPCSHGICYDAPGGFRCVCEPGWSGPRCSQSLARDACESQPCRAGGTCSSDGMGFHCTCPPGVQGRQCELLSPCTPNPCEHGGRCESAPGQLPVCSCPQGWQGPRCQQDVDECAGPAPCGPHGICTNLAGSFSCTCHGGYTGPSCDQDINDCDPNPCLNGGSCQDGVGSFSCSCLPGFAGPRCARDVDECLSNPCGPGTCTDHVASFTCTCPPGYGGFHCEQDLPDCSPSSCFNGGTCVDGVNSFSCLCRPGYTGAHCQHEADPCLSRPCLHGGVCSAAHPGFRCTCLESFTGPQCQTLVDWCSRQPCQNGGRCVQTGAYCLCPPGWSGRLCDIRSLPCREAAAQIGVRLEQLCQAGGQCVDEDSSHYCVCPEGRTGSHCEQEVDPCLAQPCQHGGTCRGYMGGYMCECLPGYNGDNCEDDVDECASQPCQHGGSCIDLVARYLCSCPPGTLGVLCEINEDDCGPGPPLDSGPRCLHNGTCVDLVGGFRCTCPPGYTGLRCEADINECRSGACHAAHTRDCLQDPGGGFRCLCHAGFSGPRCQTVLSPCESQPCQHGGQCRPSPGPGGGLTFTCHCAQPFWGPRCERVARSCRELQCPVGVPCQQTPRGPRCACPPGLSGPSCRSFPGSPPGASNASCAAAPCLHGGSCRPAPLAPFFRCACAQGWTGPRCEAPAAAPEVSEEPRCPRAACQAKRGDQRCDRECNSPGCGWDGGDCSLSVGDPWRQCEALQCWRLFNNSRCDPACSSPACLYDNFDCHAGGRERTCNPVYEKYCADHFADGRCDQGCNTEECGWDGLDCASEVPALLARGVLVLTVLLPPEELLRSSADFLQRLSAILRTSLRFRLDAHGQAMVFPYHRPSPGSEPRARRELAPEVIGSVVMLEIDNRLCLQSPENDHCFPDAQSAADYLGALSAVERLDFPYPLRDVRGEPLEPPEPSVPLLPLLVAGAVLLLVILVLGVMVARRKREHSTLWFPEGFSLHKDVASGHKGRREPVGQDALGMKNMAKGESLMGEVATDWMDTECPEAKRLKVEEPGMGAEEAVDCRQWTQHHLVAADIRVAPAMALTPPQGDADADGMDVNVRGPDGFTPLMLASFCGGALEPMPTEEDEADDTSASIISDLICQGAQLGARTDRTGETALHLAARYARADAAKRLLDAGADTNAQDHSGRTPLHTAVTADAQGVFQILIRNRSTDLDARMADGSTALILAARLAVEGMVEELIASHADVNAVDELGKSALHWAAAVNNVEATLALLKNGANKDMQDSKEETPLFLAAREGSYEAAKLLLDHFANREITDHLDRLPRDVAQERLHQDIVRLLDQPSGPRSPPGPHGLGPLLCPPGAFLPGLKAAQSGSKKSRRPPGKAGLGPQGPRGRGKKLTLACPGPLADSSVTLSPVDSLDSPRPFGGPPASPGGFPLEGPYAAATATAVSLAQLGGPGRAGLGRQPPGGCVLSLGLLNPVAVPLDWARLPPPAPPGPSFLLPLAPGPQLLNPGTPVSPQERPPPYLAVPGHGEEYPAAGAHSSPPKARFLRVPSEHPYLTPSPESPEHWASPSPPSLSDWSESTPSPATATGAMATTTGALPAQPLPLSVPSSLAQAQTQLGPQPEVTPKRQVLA
A short description of experiment [20]: probe aEGFR binding to arrayed compounds – biochemical, biotinylated probe, 635/667 nm fluorescence, primary screen (AID 1097).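 Further: probe is a biotinylated anti-EGFR antibody binding compounds printed on slides; score combines fluorescence near 667 nm and signal to noise of each spot.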 Particulars: small-molecule microarray, higher = more signal.

The source made the active and inactive calls.

Chain of Pro-neuregulin-1, membrane-bound isoform (Homo sapiens) (Q02297 whole entry, looked up, the tested form may be a part, canonical isoform): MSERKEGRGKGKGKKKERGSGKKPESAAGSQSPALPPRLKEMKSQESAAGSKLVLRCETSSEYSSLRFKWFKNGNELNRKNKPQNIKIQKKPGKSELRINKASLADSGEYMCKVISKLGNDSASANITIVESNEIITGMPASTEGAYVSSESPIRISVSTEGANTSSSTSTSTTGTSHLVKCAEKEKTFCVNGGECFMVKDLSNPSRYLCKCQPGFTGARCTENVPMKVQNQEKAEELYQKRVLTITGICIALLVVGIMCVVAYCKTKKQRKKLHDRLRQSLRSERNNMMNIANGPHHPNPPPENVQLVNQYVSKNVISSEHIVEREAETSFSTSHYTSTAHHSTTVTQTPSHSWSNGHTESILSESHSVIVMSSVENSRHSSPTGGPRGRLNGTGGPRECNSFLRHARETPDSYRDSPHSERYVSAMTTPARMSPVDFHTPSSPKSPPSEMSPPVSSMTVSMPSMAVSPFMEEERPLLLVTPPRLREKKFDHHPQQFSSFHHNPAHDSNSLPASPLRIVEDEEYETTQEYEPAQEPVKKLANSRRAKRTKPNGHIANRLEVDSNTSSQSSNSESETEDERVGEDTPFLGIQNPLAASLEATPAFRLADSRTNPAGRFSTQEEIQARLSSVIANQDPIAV

Turning to `O=c1cccc(-c2ccco2)o1`, the composite z-score is -0.539 in experiment [1]; 0.336 in [2]; -0.132 in experiment [3]; 0.694 in experiment [4]; 0.386 in experiment [5]; 0.904 in [6]. Further, the composite z-score is 0.498 in experiment [7]; 0.0153 in [9]; -0.0994 in experiment [10]; 1.29 in [11]; 0.108 in [15]; -0.0963 in [17]. Further, the composite z-score in experiment [18] came to 1.32; in [19], 0.832; in experiment [20], 0.0023. Moreover, the z-score is 0.557 (inactive) in experiment [8]; -0.445 (inactive) in [12]; -0.311 (inactive) in experiment [13]; 0.167 (inactive) in experiment [14]; -0.696 (inactive) in [16].

For `CC(C)(C)OC(=O)CC[C@]12N=C(c3ccc(OCCCO)cc3)O[C@H]1c1ccccc1N(Cc1ccccc1)C2=O`, the composite z-score in [1] turned out to be 0.555; in experiment [2] it was 0.178; in experiment [3], 0.0436; in [4], 0.329; in experiment [5] it was 0.0567; in experiment [6], 0.457. Besides, the composite z-score in experiment [7] is 1.13; in experiment [9], 0.259; in [10], -0.187; in experiment [11], 1.54; in experiment [15], 2.72; in experiment [17] it was 0.12. Besides, the composite z-score in experiment [18] was 0.938; in [19], 0.967; in [20], -0.128. Moreover, the z-score in experiment [8] is -1.7 (inactive); in experiment [12], 0.429 (inactive); in [13], -1.1 (inactive); in experiment [14] it was 5.79 (inactive); in [16], 0.911 (inactive).

For `C=C(COC)/C(=C/C[C@@H](OC(=O)c1ccncc1)c1ccccc1OCCO)c1cc(C(=O)OC)ccc1OC`, the composite z-score in [1] is 0.232; in experiment [2] it was -0.72; in [3], -0.0718; in [4] it was 0.263; in [5] it was -0.381; in experiment [6], -0.33. The composite z-score was 0.851 in [7]; -0.3 in [9]; -0.0645 in experiment [10]; 0.768 in experiment [11]; 0.703 in experiment [15]; -0.106 in [17]. Moreover, the composite z-score is -0.341 in experiment [18], -0.0686 in experiment [19] and -0.178 in experiment [20]. For the same compound, the z-score in experiment [8] was -1.87 (inactive); in [12], -0.833 (inactive); in [13], -0.778 (inactive); in [14], 0.351 (inactive); in [16], 0.0184 (inactive).

As to `CC(C)OC(=O)CC(=O)CC(O)c1ccc([N+](=O)[O-])cc1` (stereo not given), the composite z-score in [1] was 0.231; in experiment [2], 0.219; in experiment [3], 0.0033; in [4] it was 0.307; in experiment [5], 0.795; in [6], 0.0916. Further, the composite z-score in [7] was 0.438; in experiment [9] it was 0.0731; in experiment [10], -0.123; in [11], 0.65; in experiment [15], 1.27; in [17], 0.0416. The composite z-score in experiment [18] was -0.0624; in experiment [19], 0.422; in experiment [20], -0.213. Also, the z-score in experiment [8] was 0.719 (inactive); in [12], -0.0857 (inactive); in experiment [13], -0.26 (inactive); in experiment [14] it was -0.34 (inactive); in [16] it was -0.215 (inactive).

Source of the values: PubChem BioAssay.
